Consider 105 compounds from PubChem BioAssay AID862 (The Scripps Research Institute Molecular Screening Center, 2007).

The campaign covered roughly 190,000 compounds. About 1,700 (0.89%) were called active. This excerpt belongs to a sample that is enriched for actives. A number with no mark means an inactive call.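 How the source made its calls: active means inhibition above the mean inhibition across all screened compounds plus 3 SD (cut at about 44% in these data); inactive means the rest.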

Usually inhibition stands for the relative decrease from the control value, in per cent.

The test can be described thus: IL-6 driven STAT3 reporter inhibitors, primary screen, U3A cells, luciferase, luminescence, MLSCN library (AID 862).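 Further: 0% = DMSO only wells and 100% = 100 µM nifuroxazide control wells.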 The following applies: IL-6 STAT3-luciferase reporter, at 5.5 µM, hits give high values, host cell line lacks STAT1. Background: In a reporter assay the amount or activity of a reporter protein is the signal.
Take `Cn1cnnc1Sc1ccc(CN2CCN(C3CCCC3)C(CCO)C2)o1` (stereo not given): the inhibition is -6.5%.
With `Cc1ccc(-c2csc(NC(=O)c3cccs3)n2)cc1`, the inhibition is 12.6%.
Turning to `CCCCCC(=O)Nc1ccc2oc(-c3ccncc3)nc2c1`, the inhibition was 21.8%.
Next, `COc1ccc(OCc2cccc(C(=O)N3CCCC3)c2)cc1`: 29%.
To `c1ccc2[nH]c(-c3nc4ccccc4[nH]3)nc2c1` belongs 44.2% (active).
As for `Cc1ccc2[nH]c(=O)c(CN3CCCCC3)c(-c3ccccc3)c2c1`, the inhibition was 8.1%.
To `Cc1c(C(=O)Nc2ccccc2)sc2nc3n(c(=O)c12)CCCCC3` belongs 10.4%.
Turning to `Cc1ccccc1NC(=O)CN1C(=O)N/C(=C\c2cccn2-c2cccc(C(=O)O)c2)C1=O`, the inhibition is 6%.
In the case of `O=C(NC(Nc1nc2ccc([N+](=O)[O-])cc2s1)(C(F)(F)F)C(F)(F)F)c1ccccc1`, the inhibition was 92.4% (active).
Next, `Cn1ccc(=NC=C(C#N)C#N)c2ccccc21`: 1.3%; `O=C(OCC(=O)c1cccs1)c1ccc([N+](=O)[O-])o1`: 0.6%; `OCCNCc1cccc(OCc2ccccc2Cl)c1`: -9.4%.
To `CCOC(=O)C(C)Sc1nc2ccccc2c(=O)n1CC1CCCCC1` (stereo not given) belongs -5.1%; to `NC(=O)COC(=O)/C=C/c1ccc2ccccc2n1`, -0.2%.
Next, `O=C1NC(=Nc2ccc(Cl)cc2)SC1Cc1cccc(Cl)c1Cl` (stereo not given): 0.2%; `Cc1ccc(CCCOC(=O)C[N+]2(C)CCCC2)cc1`: -9.5%.
With `Brc1ccc2nc(N3CCCC3)sc2c1`, the inhibition is 30.3%.
Next, `O=c1c2ccccc2nc2n1C1(CCCCC1)Cc1ccccc1-2`: -3.8%; `CN(CCc1ccccn1)C(=O)CCC1CCCN(Cc2ccccc2OC(F)F)C1` (stereo not given): 4.3%.
Turning to `Cc1csc(=NC(=O)c2ccccc2)n1CCO`, the inhibition is 0.5%.
Next, `COC(=O)c1nc2ccccc2s1`: -7.8%; `OCCn1c(-c2ccccc2)csc1=Nc1ccccc1`: 46.5% (active).
To `Cc1cc(F)ccc1S(=O)(=O)Nc1ncnc2scc(-c3ccc(F)cc3)c12` belongs -1.8%; to `Cc1noc(C)c1/C=N/Nc1ccc2ccccc2n1`, -21.3%; to `COc1ccc(C(=O)Nc2ccccc2C(=O)N/N=C/c2ccc(O)c(OC)c2)cc1`, 106% (active).
To `Cn1c(SCC(=O)Nc2ccc(Br)cc2F)nnc1-c1ccco1` belongs 7.9%; to `CCCn1nc(C(=O)Nc2ccc3nc(C)sc3c2)c2ccccc2c1=O`, 0.8%.
As to `Cc1ccc(NC(=O)NNC(=O)c2sccc2-n2cccc2)cc1`, the inhibition was -2.5%.
Next, `CN1c2ccccc2-c2nc3ccccc3n2C1c1ccco1` (stereo not given): 14%; `c1ccc(-n2ncc3c(N4CCCC4)ncnc32)cc1`: 46.7% (active); `COc1cccc(C(=O)Nc2ccc(NC(=O)c3ccco3)cn2)c1`: 12.2%.
Consider `O=C(c1ccc(F)cc1)c1cn(Cc2ccc(F)cc2)c2cc3c(cc2c1=O)OCCO3`, for which the inhibition was 4.1%.
To `CCOC(=O)CN/C=C(\C#N)c1ccc(F)cc1` belongs -0.6%; to `O=c1c2ccccc2nc2n1C(CSCc1ccccc1)CS2` (stereo not given), 18.7%; to `CC1CCN(c2ccc(C(=O)Nc3nnc(C4CC4)s3)cc2[N+](=O)[O-])CC1`, -3%.
To `COc1ccccc1CNC(=O)CCn1c(=O)sc2ccccc21` belongs -0.6%; to `CC(Sc1nc(-c2ccccc2)cc(C(F)(F)F)n1)C(=O)Nc1ccc2c(c1)OCO2` (stereo not given), -2.7%; to `Cn1c(-c2ccco2)nc2cc3ccccc3cc21`, 79.1% (active).
Consider `Cc1cccc(C(=O)OC(C)CN2CCN(C)CC2)c1` (stereo not given), for which the inhibition is 6.7%.
To `COc1ccc(NC(=O)c2cc3nc(-c4ccccc4)cc(C)n3n2)cc1OC` belongs 17.9%.
To `Cc1ccc(N/C=C/C(=O)c2ccccc2)cc1C` belongs 52.2% (active); to `Cc1cc(C2=NNC(=Nc3ccc(S(=O)(=O)N4CCOCC4)cc3)SC2)c(C)n1CC1CCCO1` (stereo not given), -0.3%.
To `CC(=O)c1sc(NC(=O)c2ccc(C)cc2)nc1C` belongs 33.2%; to `CCOC(=O)NN1C(=O)c2ccccc2NC1c1cccc(O)c1` (stereo not given), -10%; to `CCOC(=O)CNC(=O)CSc1ccc2nnc(-c3cccnc3)n2n1`, -10.3%.
Take `Cc1ccc(-n2ncc3c(=O)[nH]cnc32)c(C)c1`: the inhibition is 10.7%.
Next, `O=C(Nc1cccc(S(=O)(=O)Nc2ccc(Cl)cc2)c1)c1ccc2c(c1)OCCO2`: 44.7% (active).
For the compound `COc1cccc(CNC(=O)CCC2CCCN(Cc3ccc(OC(F)F)cc3)C2)c1` (stereo not given), the inhibition was 13.3%.
To `COc1ccccc1NC(=O)c1c(Br)cnn1C` belongs 25.4%; to `Cc1ccc(S(=O)(=O)N(C)C)cc1NC(=O)COC(=O)c1c(C)noc1C`, 6.4%.
Next, `COc1ccc(CCNC(=O)Cn2c(=O)n(CC3CCCO3)c(=O)c3ccccc32)cc1OC` (stereo not given): 10.4%; `Cc1ccc(-c2cn3cc(C)ccc3n2)cc1`: 103% (active); `COc1ccc2oc(-c3cccc(NC(=O)CSc4ccc(Cl)cc4)c3)nc2c1`: -4.6%.
In the case of `c1ccc(-c2cc(N3CCCCC3)c3ccccc3n2)cc1`, the inhibition was 9.3%.
Next, `COc1cccc(-c2cc(C(=O)N/N=C/c3ccc(OC)c(COC(C)=O)c3)c3ccccc3n2)c1`: -6%.
Next, `COc1ccccc1CNC(=O)c1ccc(SC)cc1OC`: 11.4%; `C=CCNc1scc(-c2ccccc2)[n+]1CC=C`: 4.7%; `Cn1cc([N+](=O)[O-])c(C(=O)Nc2cnn(Cc3ccc(F)cc3)c2)n1`: 36.8%.
To `CCCc1cc(=O)[nH]c(SCC(=O)c2cc(C)n(CCC)c2C)n1` belongs 10.6%; to `O=C(NCC1COc2ccccc2O1)C1(c2ccccc2)CCCC1` (stereo not given), 9.6%.
Consider `OC(COc1ccc(CN2CCSCC2)cc1)CN1CCCCC1` (stereo not given), for which the inhibition is 4.3%.
Next, `Cc1ccc(S(=O)(=O)NCc2csc(C)n2)c(C)c1`: -8.4%; `Nc1c(C(=O)O)cnn1-c1ccccc1`: -7.4%.
To `Cn1cc([N+](=O)[O-])c(C(=O)Nc2ccc3c(c2)OCCO3)n1` belongs 51.3% (active); to `CC(C)C[C@@H](N)c1nnc(SCC(=O)c2ccc(Cl)cc2)o1`, 53.4% (active).
In the case of `CCOCCCNCc1ccc(OCc2ccc(F)cc2)c(OC)c1`, the inhibition was 5.2%.
To `Cc1ccc(NC(=O)CN(C)CC(=O)Nc2cccc(F)c2)cc1[N+](=O)[O-]` belongs 46.8% (active).
To `Cc1csc(NC(=O)Nc2ccccc2[N+](=O)[O-])n1` belongs -24.9%; to `Cc1ccc(NC(=O)C(=O)NCC2CCN(C(=O)c3cccc([N+](=O)[O-])c3)CC2)cc1`, 6.1%; to `CCOC(=O)/C(=N\Nc1ccccc1Cl)N(C)C1CCS(=O)(=O)C1` (stereo not given), 5.4%.
To `Cc1cccc(C)c1NC(=O)Nc1ccccc1-n1ccnc1` belongs 4%; to `O=C(CSc1nc2[nH]ncc2c(=O)n1-c1ccccc1)N1CCCc2ccccc21`, -21.2%.
For the compound `c1ccc(C2CNCc3c2ccc2ccccc32)cc1` (stereo not given), the inhibition is 3.3%.
Next, `COc1cc(OC)cc(C(=O)Nc2ccc(S(=O)(=O)Nc3cc(C)on3)cc2)c1`: 20.2%; `CC(C)CC(=O)N/C(N)=N/c1nc2ccccc2s1`: 47% (active).
For `CCCOC1CCCN(Cc2cn(C)nc2-c2ccccc2F)C1` (stereo not given), the inhibition was 3.9%.
To `Cc1ccc(-c2cc(C(=O)N/N=C/C=C/c3ccco3)c3ccccc3n2)cc1C` belongs 46.8% (active).
To `Cc1cccc(N(CC(=O)Nc2ccc(-c3nc4ccc(C)cc4s3)cc2)S(C)(=O)=O)c1` belongs 28%; to `COc1ccc(/C(=N\O)c2nccc3cc(OC)c(OC)cc23)cc1OC`, -1.8%.
For `O=C(Nc1ccc(CSc2ccccc2)cc1)c1ccc(CN2CCOCC2)cc1`, the inhibition is 72.7% (active).
To `CNC(=O)CN1C(=O)c2ccccc2S1(=O)=O` belongs 10.2%; to `O=C(Nc1cccnc1)c1cccc(S(=O)(=O)N2CCCC2)c1`, 6.6%; to `Cn1c(CNC(=O)C(C)(C)C)nc2ccccc21`, 15.4%.
Next, `c1ccc(-c2nc(NCc3ccco3)c3ccccc3n2)cc1`: -1%; `COc1ccc(NC(=O)CSc2nc(C)cs2)cc1`: 10.5%.
For the compound `CC(C)c1csc(CN2CCC(CO)(Cc3ccccc3)CC2)n1`, the inhibition was 2.1%.
To `CC(C)OCCCNc1ncnc2c1[nH]c1ccc(F)cc12` belongs 80.4% (active).
To `CC1=CC=CN2C1=NC(=O)CC2(C)C(=O)N(CC(=O)NC1CCCC1)c1ccccc1C` (stereo not given) belongs 4.4%.
Next, `Cc1ccc(NC(=O)Nc2nnc(-c3ccncc3)s2)cc1`: 9.8%.
Turning to `O=C(CN1C2=NCCN2c2ccccc21)c1cccs1`, the inhibition was 0%.
Next, `Cc1ccc(-n2ncc3c(N4CCN(c5ccc(F)cc5)CC4)ncnc32)c(C)c1`: 69.6% (active).
Consider `CCc1ccc2oc(-c3ccc(N)cc3)nc2c1`, for which the inhibition was 79.6% (active).
On to `NC1=NC(=O)S/C1=C\c1ccc(O)cc1`, for which the inhibition was 3.3%.
To `COc1nc(-c2ccc(Cl)cc2)ccc1-c1noc(-c2cccs2)n1` belongs -4.2%.
Next, `CC1CCCCC1NC(=O)CO/N=C/c1ccc(OC(F)F)cc1` (stereo not given): -1.1%; `Cc1nc2ccccc2cc1O`: -75.4%; `O=c1oc(/C=C/c2ccccc2)nc2ccccc12`: 44.2% (active).
For the compound `Cc1cc(C(=O)CSc2nc(N)cc(=O)[nH]2)c(C)n1CCc1ccc(Cl)cc1`, the inhibition was 43.7% (active).
Consider `O=C(N/N=C/c1ccc([N+](=O)[O-])o1)c1cn(-c2ccccc2)nc1-c1ccc(F)cc1`, for which the inhibition is 25%.
Next, `CC(=O)N1CCc2cc(Br)cc(S(=O)(=O)CCC(=O)Nc3c(C)n(C)n(-c4ccccc4)c3=O)c21`: -1.8%.
To `Cc1ccc(Nc2nnc(SCc3ccccc3)s2)cc1` belongs -15.7%; to `c1ccc(-c2noc(-c3cccs3)n2)nc1`, 43.8% (active).
For `Fc1ccc(CNCc2ccc(Br)cc2)cc1`, the inhibition was 19.2%.
Next, `COc1ccccc1Oc1ccc(S(=O)(=O)Nc2cccnc2)cc1`: 48.9% (active); `CCN1CCCC1CNc1ncnc2c1[nH]c1ccc(F)cc12` (stereo not given): -30.1%.
